# Out of some 360,000 compounds screened, about 780 (0.22%) were called active. Cut-off read from the data, not from the text of the source: active = inhibition above about 8.5% (passing the limit was not always enough); inconclusive = no clear call, values can overlap the other calls. This excerpt belongs to a sample that is enriched for actives.
# Tested on: Mycobacterium tuberculosis FadD28 fatty-acid-AMP ligase
# Assay: inhibitors of FadD28 bisubstrate probe binding, primary screen, biochemical, fluorescence polarization, single point (AID 588549)
# Details: at 12.5 µM, active compounds read high
row,Compound,inhibition
1,COc1ccccc1NC(=O)CSc1nnc(Cn2nnc(-c3ccccc3)n2)n1-c1ccccc1,-2.49% (inactive)
2,Cc1ccc(NC(=O)CSCC(=O)NC2CCCCC2)cc1,1.13% (inactive)
3,CCC(=O)Nc1cccc(NC(=O)CSc2nnc(-c3ccc(NS(C)(=O)=O)cc3)n2C)c1,1.19% (inactive)
4,Cc1nnc(CN(C)Cc2cn[nH]c2-c2ccc(-c3ccccc3)cc2)o1,-1.34% (inactive)
5,CCOCN(C(=O)Cn1c(C(C)O)nc2ccccc21)c1c(C)cccc1CC (stereo not given),-5.11% (inactive)
6,C/C(=N\Nc1cccc(C(=O)O)c1)c1ccc2c(c1)Nc1ccccc1S2,13.8% (active)
7,CC/C(=N\NC(=O)c1ccccc1O)c1c(O)n(Cc2ccccc2)c(=O)[nH]c1=O,17.8% (active)
8,CCCCN1C(=O)C(CC(=O)NCc2cccs2)CC(C(=O)N2CCOCC2)=C1C (stereo not given),-1.02% (inactive)
9,CCCC(=O)Nc1ccc2c(c1)nc1n2CCSC1,-0.77% (inactive)
10,COCCN(CCOC)c1nc(N)c2c(N)nc3c(c2c1C#N)CC(=O)N3Cc1ccc(Cl)cc1,39.6% (active)
11,CC1CCN(c2ccc(C(=O)Nc3nnc(C4CC4)s3)cc2[N+](=O)[O-])CC1,-1.32% (inactive)
12,COc1ccc(C(=O)Nc2ccnn2C2CCN(Cc3ccncc3)CC2)cc1,-2.54% (inactive)
13,COCCN1Cc2cccc(C(=O)Nc3ccccc3OC)c2C1=O,-3.48% (inactive)
14,Oc1c(Cl)cc(Cl)c(Cl)c1Cc1c(O)c(Cl)cc(Cl)c1Cl,65.8% (active)
15,COC(=O)C1=C(C)N(C(C)c2ccccc2)C(=O)/C1=C\c1ccco1 (stereo not given),-2.87% (inactive)
16,Cc1ccccc1-c1csc(C(O)c2cccc(Cl)c2)n1 (stereo not given),-5.7% (inactive)
17,O=C1Nc2cc(Cl)c(Cl)cc2N(O)N1c1cc(Cl)cc(Cl)c1,-1.95% (inactive)
18,COc1ccc(Br)cc1/C=N/Nc1ccc(S(=O)(=O)Nc2ccccc2C(=O)O)cc1[N+](=O)[O-],-1.21% (inactive)
19,CCC(=O)Nc1nnc(S(=O)(=O)N(CC(C)C)c2ccccc2)s1,-1.99% (inactive)
20,C[C@H]1CN([C@@H](C)CO)C(=O)c2cc(C3=CCCCC3)cnc2O[C@@H]1CN(C)C(=O)Cc1ccccc1,-1.03% (inactive)
21,COc1ccc(S(=O)(=O)NC(=O)C2(C)CCN2C(=O)COc2ccc(Cl)cc2)cc1 (stereo not given),-5.43% (inactive)
22,Cc1ccc(CNC(=O)CCNS(=O)(=O)c2cccc3nonc23)cc1,0.736% (inactive)
23,O=C(O)c1ccc(N/N=C/c2cn(-c3ccccc3)nc2-c2cccs2)cc1,23.7% (active)
24,CC[C@]1(C(=O)OC)[C@H]2C(=O)N(Cc3ccccc3)C(=O)[C@H]2[C@H]2CN=C(SCc3ccc(C#N)cc3)N21,-7.96% (inactive)
25,CC(C(=O)Nc1ccc(F)c(F)c1F)N1CCCCCC1 (stereo not given),-6.4% (inactive)

# From PubChem BioAssay AID588549 (Broad Institute, 2011)
